Results on 21 molecules are retold here after PubChem BioAssay.

A number with no mark means an inactive call. For part of these data: Results with a measured potency or affinity are listed apart. The source made the active and inactive calls. Unless noted, the rule behind the calls is not given here.

Broadly, the inhibition is the drop in the measured response relative to a control, in per cent.

Experiment [1] is described as follows: antimalarial activity against Dd2 strain (AID 2302;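 active = growth inhibition above 50% at the single 2 µM test dose, taken to imply half-maximal potency below 2 µM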;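 note: 0% = DMSO untreated growth and 100% = chloroquine plus artemisinin killed control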). The settings on record: P. falciparum Dd2 in RBCs, LDH growth readout, 72 h; at 2 µM; hits give high values.
Experiment [2] can be described thus: HepG2 cytotoxicity, primary screen, cytotoxicity control for P. falciparum antimalarial project, cell-based, ATP luminescence (AID 2303;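 active = inhibition above 50%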;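 note: 0% = DMSO wells and 100% = digitonin-killed cells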). The settings on record: HepG2 viability, 24-48 h, at 10 µM, hits give high values.
The target of experiment [3] is L-lactate dehydrogenase (Plasmodium falciparum (isolate CDC / Honduras)) (UniProt Q27743). Kind of experiment: PfLDH activity inhibition – cell lysate, 3D7 strain, counter-screen for P. falciparum growth inhibition project (AID 2304).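 Note: 0% = vehicle and 100% = reference inhibitor.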 The settings on record: P. falciparum 3D7 crude extract, LDH APAD/NBT absorbance; at 2 µM; hits give high values.
Chain of L-lactate dehydrogenase (Plasmodium falciparum (isolate CDC / Honduras)) (Q27743 whole entry, looked up): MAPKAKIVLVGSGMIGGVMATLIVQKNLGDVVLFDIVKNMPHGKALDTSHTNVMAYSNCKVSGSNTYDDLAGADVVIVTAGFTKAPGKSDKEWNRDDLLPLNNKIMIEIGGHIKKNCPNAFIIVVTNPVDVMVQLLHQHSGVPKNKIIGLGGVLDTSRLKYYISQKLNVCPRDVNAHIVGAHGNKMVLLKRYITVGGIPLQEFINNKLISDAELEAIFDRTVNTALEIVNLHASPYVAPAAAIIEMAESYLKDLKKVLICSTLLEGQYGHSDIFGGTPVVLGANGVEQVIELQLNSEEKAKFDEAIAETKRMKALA
Experiment [4] can be described thus: inhibition of 3D7 malaria parasite growth – strain 3D7 (AID 2306).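 Note: 0% = DMSO wells and 100% = chloroquine plus artemisinin control wells.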 As to conditions: P. falciparum 3D7 erythrocytic growth, LDH absorbance, 72 h; at 2 µM; hits give high values.
Experiment [5] deals with Calcium-dependent protein kinase 1 (Plasmodium falciparum (isolate 3D7)) (UniProt P62344). Description: PfCDPK1 kinase inhibitors, biochemical, TCAMS library (AID 1159585; cut-off not given, nearly all actives have IC50 up to about 0.98 µM;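 note: inhibitors leave more ATP so luminescence rises with inhibition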). The settings on record: recombinant PfCDPK1, Kinase-Glo ATP depletion luminescence. For orientation: Kinase-Glo measures the ATP left after a reaction by luminescence.
Chain of Calcium-dependent protein kinase 1 (Plasmodium falciparum (isolate 3D7)) (P62344 whole entry, looked up): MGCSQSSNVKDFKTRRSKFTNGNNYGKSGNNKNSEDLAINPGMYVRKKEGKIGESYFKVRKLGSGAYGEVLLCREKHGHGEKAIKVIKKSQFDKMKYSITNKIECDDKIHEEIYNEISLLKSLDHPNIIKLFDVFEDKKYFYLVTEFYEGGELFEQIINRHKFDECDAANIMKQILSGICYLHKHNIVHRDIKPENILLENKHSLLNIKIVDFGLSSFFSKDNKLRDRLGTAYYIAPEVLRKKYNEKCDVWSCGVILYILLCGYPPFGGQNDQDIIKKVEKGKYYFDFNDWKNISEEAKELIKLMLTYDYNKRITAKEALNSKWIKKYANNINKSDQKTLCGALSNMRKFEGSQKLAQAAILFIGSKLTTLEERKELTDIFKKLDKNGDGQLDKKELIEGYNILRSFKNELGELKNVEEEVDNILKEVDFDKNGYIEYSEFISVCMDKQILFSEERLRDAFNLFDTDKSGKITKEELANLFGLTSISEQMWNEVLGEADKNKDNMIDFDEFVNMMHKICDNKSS
Experiment [6] has as its target Plasmodium falciparum protein kinase 6 (PK6, PF3D7_1337100) (UniProt Q8IDW1). Description: PfPK6 kinase inhibitors, biochemical, TCAMS library (AID 1159586). The settings on record: recombinant PfPK6, Kinase-Glo ATP depletion luminescence.
The target of experiment [7] is Protein kinase 7 (PK7), Plasmodium falciparum 3D7 (PF3D7_0213400) (UniProt Q7YTF7). Description: inhibition of Plasmodium PK7 catalytic activity – biochemical, TCAMS antimalarial set, Kinase-Glo luminescence (AID 1159587). As to conditions: recombinant PfPK7, Kinase-Glo ATP depletion luminescence.
Chain of Protein kinase 7 (PK7), Plasmodium falciparum 3D7 (PF3D7_0213400) (Q7YTF7 1-343): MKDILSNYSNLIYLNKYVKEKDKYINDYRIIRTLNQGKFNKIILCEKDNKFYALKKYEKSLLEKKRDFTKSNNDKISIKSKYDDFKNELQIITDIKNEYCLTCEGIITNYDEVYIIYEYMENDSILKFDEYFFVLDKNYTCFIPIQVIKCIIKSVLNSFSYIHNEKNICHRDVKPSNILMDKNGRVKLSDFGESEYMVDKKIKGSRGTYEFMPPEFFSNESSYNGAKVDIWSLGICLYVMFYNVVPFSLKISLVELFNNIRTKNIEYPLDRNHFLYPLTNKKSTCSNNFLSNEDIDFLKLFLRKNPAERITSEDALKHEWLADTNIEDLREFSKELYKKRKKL
Experiment [8] concerns the target Calcium-dependent protein kinase 4 (Plasmodium falciparum (isolate 3D7)) (UniProt Q8IBS5). Description: PfCDPK4 kinase inhibitors, biochemical, TCAMS library (AID 1159588; cut-off not given, nearly all actives have IC50 up to about 0.91 µM). As to conditions: recombinant PfCDPK4, Kinase-Glo ATP depletion luminescence.

Chain of Calcium-dependent protein kinase 4 (Plasmodium falciparum (isolate 3D7)) (Q8IBS5 whole entry, looked up): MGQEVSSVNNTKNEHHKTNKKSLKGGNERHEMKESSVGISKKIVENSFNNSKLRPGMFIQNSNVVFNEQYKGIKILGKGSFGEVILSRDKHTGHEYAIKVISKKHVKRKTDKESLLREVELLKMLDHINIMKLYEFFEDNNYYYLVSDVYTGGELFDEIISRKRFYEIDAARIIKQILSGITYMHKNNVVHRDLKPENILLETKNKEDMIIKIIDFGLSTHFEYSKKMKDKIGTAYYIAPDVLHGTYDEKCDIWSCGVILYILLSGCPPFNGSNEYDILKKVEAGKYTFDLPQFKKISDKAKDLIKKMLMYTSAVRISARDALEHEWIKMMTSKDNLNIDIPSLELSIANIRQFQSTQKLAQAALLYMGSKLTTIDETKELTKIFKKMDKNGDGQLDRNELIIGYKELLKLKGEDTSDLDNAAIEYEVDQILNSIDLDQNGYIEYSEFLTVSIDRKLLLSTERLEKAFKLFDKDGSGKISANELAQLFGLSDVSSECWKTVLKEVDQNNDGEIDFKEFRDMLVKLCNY
Chain of Plasmodium falciparum protein kinase 6 (PK6, PF3D7_1337100) (Q8IDW1 1-305): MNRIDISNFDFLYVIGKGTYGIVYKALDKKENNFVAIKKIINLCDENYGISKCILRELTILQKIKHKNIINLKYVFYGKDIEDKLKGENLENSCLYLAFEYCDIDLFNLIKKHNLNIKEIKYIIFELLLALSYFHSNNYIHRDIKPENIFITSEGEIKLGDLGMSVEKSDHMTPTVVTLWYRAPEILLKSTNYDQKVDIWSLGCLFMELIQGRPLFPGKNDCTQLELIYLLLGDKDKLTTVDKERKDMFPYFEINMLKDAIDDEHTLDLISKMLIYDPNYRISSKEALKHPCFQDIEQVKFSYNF

For the molecule `CC(Cc1ccc(OCCN2CCN(c3cccc(Cl)c3)CC2)cc1)NCC(O)c1cccc(Cl)c1` (stereo not drawn), the values for the growth inhibition in experiment [1] and in experiment [4] were 91% (active) and 93% (active), respectively. Besides, the inhibition in experiment [2] was 48%; in experiment [3], 3%. In addition, the result in experiment [5], in experiment [6], in experiment [7] and in experiment [8] was inactive.
In the case of `O=C(NCCCCN1CCN(c2cccc3c2CCCC3)CC1)c1ccc(NC(=O)c2ccc(Cl)cc2)cc1`, the growth inhibition is 85% (active) in experiment [1] and 101% (active) in experiment [4]. For the same molecule, the inhibition is 35% in experiment [2] and 3% in experiment [3]. The result in experiment [5], in experiment [6], in experiment [7] and in experiment [8] was inactive.
On to `CC(C)(C)CCOC(=O)N1CCc2c(cc(O)c(O)c2Cl)C(c2ccc(O)cc2)C1` (stereo not drawn), for which the growth inhibition in experiment [1] was 95% (active); in experiment [4], 97% (active). The values for the inhibition in experiment [2] and in experiment [3] were 2% and -2%, respectively. Also, the result in experiment [5], in experiment [6], in experiment [7] and in experiment [8] was inactive.
`CNC(=O)c1cc(F)c(F)cc1Nc1nc(Nc2cccc(CS(C)(=O)=O)c2)ncc1Cl`: the growth inhibition in experiment [1] was 90% (active); in experiment [4], 91% (active). Further, the inhibition in experiment [2] is 52% (active); in experiment [3] it was 3%. For the same molecule, the outcome in experiment [5], in experiment [6], in experiment [7] and in experiment [8] was inactive.
On to `CC(C)CCNCc1ccc(OCc2cccc(C(=O)Nc3ccccc3)c2)c(I)c1`, for which the figures for the growth inhibition in experiment [1] and in experiment [4] were 59% (active) and 100% (active), respectively. The inhibition in experiment [2] is 25%; in experiment [3], 0%. The result in experiment [5], in experiment [6], in experiment [7] and in experiment [8] was inactive.
Consider `O=C(Nc1ccon1)c1cc(-c2cccnc2)nc2ccc(Br)cc12`, for which the growth inhibition in experiment [1] is 77% (active); in experiment [4], 99% (active). Also, the inhibition was 7% in experiment [2] and -3% in experiment [3]. Further, the result in experiment [5], in experiment [6], in experiment [7] and in experiment [8] was inactive.
Regarding `N#Cc1ccc(-c2ccc(C(=O)NCCCCN3CCC(c4cc(Br)c5c(c4O)CCCC5)CC3)cc2)cc1`, the growth inhibition in experiment [1] was 50% (active); in experiment [4], 101% (active). Further, the inhibition in experiment [2] was 93% (active); in experiment [3] it was 7%. Moreover, the outcome in experiment [5], in experiment [6], in experiment [7] and in experiment [8] was inactive.
Regarding `O=C(NCCCCCN1CCC(c2c[nH]c3ccccc23)CC1)Nc1cccc(Cl)c1`, the growth inhibition was 0% in experiment [1] and 86% (active) in experiment [4]. Moreover, the inhibition was 36% in experiment [2] and -1% in experiment [3]. Moreover, the result in experiment [5], in experiment [6], in experiment [7] and in experiment [8] was inactive.
As to `Clc1ccc(CNCCCCCCNCc2ccc(Cl)cc2)cc1`, the figures for the growth inhibition in experiment [1] and in experiment [4] were 28% and 96% (active), respectively. For the same molecule, the values for the inhibition in experiment [2] and in experiment [3] were 53% (active) and 1%, respectively. Moreover, the outcome in experiment [5], in experiment [6], in experiment [7] and in experiment [8] was inactive.
Consider `CC(C)C(=O)n1ncc2c3c(N)nc(N)nc3ccc21`, for which the growth inhibition in experiment [1] was 3%; in experiment [4], 87% (active). Also, the inhibition in experiment [2] was 0%; in experiment [3] it was -5%. Moreover, the result in experiment [5], in experiment [6], in experiment [7] and in experiment [8] was inactive.
As for `c1cncc(-c2cc(N3CCc4ccccc4C3)nc(-c3ccncc3)n2)c1`, the growth inhibition in experiment [1] and in experiment [4] was 100% (active) throughout. For the same molecule, the inhibition in experiment [2] was 56% (active); in experiment [3] it was -5%. The result in experiment [5], in experiment [6], in experiment [7] and in experiment [8] was inactive.
With `CN(CCN)Cc1ccc(-c2ccc(-c3nc4ccc(F)cc4[nH]3)s2)cc1`, the growth inhibition in experiment [1] is 81% (active); in experiment [4], 96% (active). Moreover, the inhibition was 31% in experiment [2] and -1% in experiment [3]. Besides, the result in experiment [5], in experiment [6], in experiment [7] and in experiment [8] was inactive.
On to `COc1ccc(CNC2CCN(c3ccc(NC(=O)c4cccc(Cl)c4)cc3)CC2)cc1OC`, for which the growth inhibition in experiment [1] was 13%; in experiment [4], 96% (active). For the same molecule, the inhibition in experiment [2] is 26%; in experiment [3] it was 6%. The outcome in experiment [5], in experiment [6], in experiment [7] and in experiment [8] was inactive.
`NC(=NCc1ccc(Cl)c(Cl)c1)NC(=NCCCCCCN=C(NC(N)=NCc1ccc(Cl)c(Cl)c1)N1CCCCC1)N1CCCCC1`: the growth inhibition in experiment [1] is 99% (active); in experiment [4], 100% (active). In addition, the results for the inhibition in experiment [2] and in experiment [3] were 6% and -5%, respectively. For the same molecule, the result in experiment [5], in experiment [6], in experiment [7] and in experiment [8] was inactive.
Regarding `COc1cccc(C(=O)Nc2nc3c(s2)CCN(Cc2ccccc2N2CCNCC2)CC3)c1`, the growth inhibition in experiment [1] is 11%; in experiment [4], 89% (active). Further, the inhibition in experiment [2] was 7%; in experiment [3], -6%. Besides, the outcome in experiment [5], in experiment [6], in experiment [7] and in experiment [8] was inactive.
For `CN1CCN(Cc2ccc(-c3cc4c(Nc5ccc(OCc6cccc(F)c6)c(Cl)c5)ncnc4s3)[nH]2)CC1`, the growth inhibition in experiment [1] was 99% (active); in experiment [4], 101% (active). Moreover, the inhibition in experiment [2] was 23%; in experiment [3] it was 2%. Also, the outcome in experiment [5], in experiment [6], in experiment [7] and in experiment [8] was inactive.
Turning to `O=C(NCc1ccc(F)cc1)Nc1cccc(-c2ccc(-c3nc4ccccc4[nH]3)cc2)c1`, the growth inhibition in experiment [1] was 49%; in experiment [4], 101% (active). The values for the inhibition in experiment [2] and in experiment [3] were 45% and 2%, respectively. Moreover, the result in experiment [5], in experiment [6], in experiment [7] and in experiment [8] was inactive.
In the case of `CCCCCNc1nc(Nc2ccccc2C)nc2ccccc12`, the growth inhibition in experiment [1] was 30%; in experiment [4], 100% (active). Besides, the inhibition was 5% in experiment [2] and -7% in experiment [3]. The result in experiment [5], in experiment [6], in experiment [7] and in experiment [8] was inactive.
For the molecule `CCCc1cc(Cc2cnc(N)nc2N)cc2c1OC(C)C2C` (stereo not drawn), the figures for the growth inhibition in experiment [1] and in experiment [4] were 0% and 98% (active), respectively. The inhibition was 32% in experiment [2] and -3% in experiment [3]. For the same molecule, the result in experiment [5], in experiment [6], in experiment [7] and in experiment [8] was inactive.
Turning to `Cc1cccc2[nH]c(-c3ccc(-c4cccc(CNCc5ccc(CN)cc5)c4)s3)nc12`, the results for the growth inhibition in experiment [1] and in experiment [4] were 48% and 99% (active), respectively. The inhibition in experiment [2] was 11%; in experiment [3] it was -2%. Further, the result in experiment [5], in experiment [6], in experiment [7] and in experiment [8] was inactive.
With `COC(=O)Nc1cc(C(F)(F)F)ccc1N1CCC(CNS(=O)(=O)c2ccc(OC)cc2)CC1`, the growth inhibition was 95% (active) in experiment [1] and 99% (active) in experiment [4]. The inhibition in experiment [2] was 13%; in experiment [3], 0%. In addition, the result in experiment [5], in experiment [6], in experiment [7] and in experiment [8] was inactive.
